{
  "source": "PubChem BioAssay",
  "key": {"[1]": {"molecular_target": "6-phosphogluconate dehydrogenase, decarboxylating (Homo sapiens) (UniProt P52209)", "sequence (P52209 whole entry, looked up)": "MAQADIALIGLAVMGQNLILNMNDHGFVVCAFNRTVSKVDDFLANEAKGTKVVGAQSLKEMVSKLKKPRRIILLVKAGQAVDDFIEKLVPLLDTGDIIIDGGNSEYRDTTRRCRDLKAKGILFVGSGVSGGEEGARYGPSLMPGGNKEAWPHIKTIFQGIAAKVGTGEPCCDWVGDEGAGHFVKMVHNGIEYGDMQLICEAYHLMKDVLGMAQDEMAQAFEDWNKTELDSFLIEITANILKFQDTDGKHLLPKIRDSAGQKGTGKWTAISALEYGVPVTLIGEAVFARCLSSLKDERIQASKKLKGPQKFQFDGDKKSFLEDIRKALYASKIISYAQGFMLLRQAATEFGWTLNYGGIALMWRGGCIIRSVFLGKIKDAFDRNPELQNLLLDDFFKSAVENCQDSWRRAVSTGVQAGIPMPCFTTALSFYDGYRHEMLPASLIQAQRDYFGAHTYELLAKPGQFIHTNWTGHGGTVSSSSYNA", "test": "6PGD enzyme inhibitors, primary screen, biochemical, human, recombinant enzyme, NADPH absorbance (AID 1159550)", "details": "recombinant 6PGD, NADPH absorbance 341 nm; at 10 µM; stronger effect = higher value"}, "[2]": {"test": "growth inhibition of DIPG glioma cells, dose response, cell-based, SU-DIPG-XIII, MIPE4.0, CellTiter-Glo, qHTS (AID 1347061; cut-off not given, nearly all actives have AC50 up to about 37 µM;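 further: cells exposed to compound for 48 hours before readout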)", "details": "SU-DIPG-XIII viability, CellTiter-Glo ATP luminescence"}, "[3]": {"test": "growth inhibition of DIPG glioma cells, dose response, cell-based, JHH-DIPG-1, MIPE4.0, CellTiter-Glo, qHTS (AID 1347062; cut-off not given, nearly all actives have AC50 up to about 27 µM)", "details": "JHH-DIPG-1 viability, CellTiter-Glo ATP luminescence"}, "[4]": {"molecular_target": "NAD(+) hydrolase SARM1 (Homo sapiens) (UniProt Q6SZW1)", "sequence (Q6SZW1 whole entry, looked up)": "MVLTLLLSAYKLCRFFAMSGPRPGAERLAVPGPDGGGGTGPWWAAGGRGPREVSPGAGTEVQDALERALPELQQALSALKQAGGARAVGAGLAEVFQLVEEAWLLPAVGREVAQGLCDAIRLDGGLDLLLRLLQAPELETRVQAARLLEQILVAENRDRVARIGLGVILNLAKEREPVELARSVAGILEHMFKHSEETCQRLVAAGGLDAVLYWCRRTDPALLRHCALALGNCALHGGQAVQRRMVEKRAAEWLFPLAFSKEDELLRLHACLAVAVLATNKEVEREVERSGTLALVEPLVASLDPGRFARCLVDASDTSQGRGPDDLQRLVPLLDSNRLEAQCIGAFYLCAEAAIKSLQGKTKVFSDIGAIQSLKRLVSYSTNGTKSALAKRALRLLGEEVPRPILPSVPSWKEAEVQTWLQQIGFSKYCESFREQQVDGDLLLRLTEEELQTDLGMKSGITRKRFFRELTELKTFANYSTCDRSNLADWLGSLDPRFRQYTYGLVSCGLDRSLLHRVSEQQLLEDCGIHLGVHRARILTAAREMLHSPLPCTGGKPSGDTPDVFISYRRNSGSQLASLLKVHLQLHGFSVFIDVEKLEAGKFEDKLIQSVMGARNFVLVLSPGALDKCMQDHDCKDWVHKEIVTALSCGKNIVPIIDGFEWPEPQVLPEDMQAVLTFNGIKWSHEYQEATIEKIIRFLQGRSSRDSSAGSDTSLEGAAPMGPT", "test": "SARM1 TIR NADase inhibitors, cell lysate, NAD-Glo luminescence (AID 1508614;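 active means compound whose remaining NAD level is above about 45 nM, limit read from the data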)", "details": "SAM-TIR HEK293T lysate NADase, at 1 µM, stronger effect = higher value"}, "[5]": {"molecular_target": "Mitogen-activated protein kinase 7 (Homo sapiens) (UniProt Q13164)", "sequence (Q13164 whole entry, looked up, the tested form may be a part)": "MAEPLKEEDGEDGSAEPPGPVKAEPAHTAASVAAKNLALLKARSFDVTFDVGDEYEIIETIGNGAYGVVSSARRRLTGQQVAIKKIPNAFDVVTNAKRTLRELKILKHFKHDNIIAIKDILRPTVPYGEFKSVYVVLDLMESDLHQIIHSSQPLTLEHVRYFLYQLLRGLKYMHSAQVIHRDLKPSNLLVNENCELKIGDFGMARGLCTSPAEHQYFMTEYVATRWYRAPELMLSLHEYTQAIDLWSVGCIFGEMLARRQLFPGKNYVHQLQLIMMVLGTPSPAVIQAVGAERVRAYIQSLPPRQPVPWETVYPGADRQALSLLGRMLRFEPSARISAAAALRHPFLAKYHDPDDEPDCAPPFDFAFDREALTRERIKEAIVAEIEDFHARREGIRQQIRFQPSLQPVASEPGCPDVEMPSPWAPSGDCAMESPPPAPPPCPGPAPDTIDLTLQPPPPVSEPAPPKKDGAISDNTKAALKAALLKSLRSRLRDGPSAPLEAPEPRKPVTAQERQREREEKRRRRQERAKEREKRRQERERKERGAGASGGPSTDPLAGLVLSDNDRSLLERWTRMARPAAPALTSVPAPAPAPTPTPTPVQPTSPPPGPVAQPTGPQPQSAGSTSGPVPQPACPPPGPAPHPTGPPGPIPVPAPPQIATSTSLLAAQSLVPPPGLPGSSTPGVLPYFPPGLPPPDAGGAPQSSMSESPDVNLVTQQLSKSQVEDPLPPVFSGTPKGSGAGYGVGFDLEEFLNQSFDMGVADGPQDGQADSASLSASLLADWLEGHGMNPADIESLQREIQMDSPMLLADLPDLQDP", "test": "ERK5 transactivation activators in reporter cells, primary screen, cell-based, HTS (AID 1508626;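 active means luciferase signal above three times the same-plate solvent-only control wells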;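 further: luciferase driven by Gal4-ERK5 fusion binding five Gal4 sites before minimal TATA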)", "details": "HeLa Gal4-ERK5 transactivation, 18 h, at 5 µM, stronger effect = higher value"}, "[6]": {"test": "sensitizers of A549 cells to miR-34 induction, primary screen, imaging, A549 dox-inducible miR-34, nuclei and caspase counts (AID 1347080;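 active means compounds whose cell count with miR-34 switched on is under 0.7 times the count with it off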)", "details": "A549 miR-34 inducible, Hoechst nuclei count, 48 h"}, "[7]": {"test": "viability rescue of complex I mutant cybrids, primary screen, cell-based, galactose medium, ATP luminescence (AID 1645843;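 active means z-score of at least 1.8 in each of two replicates, scored against plate mean and spread of sample wells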;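 further: positive z means more ATP and so rescue of galactose-driven cybrid death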)", "details": "complex I mutant cybrid cells, 72 h, stronger effect = higher value"}, "[8]": {"test": "liver-stage malaria parasite growth inhibition, primary screen, cell-based, HepG2, luciferase luminescence, HepG2 viability (AID 624349; in the data active means parasite load remaining mostly below about 12%, no sharp cut-off; inactive means mostly above about 10%;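 further: 100% = mean of DMSO negative control wells on the same plate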)", "details": "P. berghei liver stage in HepG2, luciferase luminescence, concentration not given here; parasite load remaining: stronger effect = lower value; viability: measured here: HepG2 viability without parasites"}, "[9]": {"test": "growth inhibition of DIPG glioma cells, dose response, cell-based, SU-DIPG-IV, MIPE4.0, CellTiter-Glo, qHTS (AID 1347063; cut-off not given, nearly all actives have AC50 up to about 30 µM;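 further: compound exposure lasted 48 hours before the viability readout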)", "details": "SU-DIPG-IV viability, CellTiter-Glo ATP luminescence"}, "[10]": {"test": "JHH-DIPG-1 glioma cell viability, MIPE5.0 library, CellTiter-Glo luminescence, qHTS (AID 1347067; cut-off not given, nearly all actives have AC50 up to about 26 µM;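 further: cells exposed to compound for 48 hours before readout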)", "details": "JHH-DIPG-1 glioma viability, CellTiter-Glo ATP luminescence"}, "[11]": {"test": "survival rescue of mitochondrial mutant cells in low glucose, primary screen, MELAS cybrids, Rieske KO mouse fibroblasts, CellTiter-Glo (AID 1508586;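 active means mean z-score across replicates of 1.96 or higher in either the MELAS or the Rieske mutant cell line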;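 further: z relative to plate mean and SD of compound and empty wells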)"}, "[12]": {"test": "polyglutamine-triggered caspase-3 activation inhibitors, cell-based (AID 1583)", "details": "polyglutamine-induced caspase-3 activation, cell assay; stronger effect = higher value;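 tested at 10 µM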"}, "[13]": {"test": "suppressors of polyQ aggregation in yeast, 75Q-TubU reporter (AID 1593)", "details": "Yeast 75Q polyglutamine aggregation reporter"}, "[14]": {"test": "rescue of polyQ-huntingtin neuronal dysfunction in worms, whole organism, C. elegans mechanosensory neurons, N-terminal huntingtin (AID 1599)", "details": "touch response, stronger effect = higher value"}, "[15]": {"test": "inhibitors of mitochondrial cytochrome c release, biochemical, purified mitochondria (AID 1603);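 further: mouse liver mitochondria challenged with calcium chloride; signal normalized to the plate average as 100%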", "details": "stronger effect = lower value"}, "[16]": {"test": "inhibitors of polyQ protein aggregation (AID 1604)", "details": "polyglutamine-induced protein aggregation inhibition assay; stronger effect = higher value; tested at 2.5 µM"}, "[17]": {"test": "enhancers of glutamate uptake in motor neurons, MN-1 cell line (AID 1612);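 further: tested at 1 µM final; 0% = mean of DMSO vehicle wells on each plate; positive means more glutamate uptake than control and negative means less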", "details": "MN-1 motor neuron cells, stronger effect = higher value"}, "[18]": {"test": "suppressors of polyglutamine aggregation in yeast, 75Q-TubH (AID 1616)", "details": "S. cerevisiae 75Q-TubH polyglutamine aggregation suppression; stronger effect = higher value"}, "[19]": {"details": "stronger effect = lower value, cell number ratio, induced over uninduced"}, "[20]": {"details": "measured here: relative caspase fold change +Dox/-Dox"}, "[21]": {"details": "measured here: total cells with miR-34 induction, stronger effect = lower value"}, "[22]": {"details": "measured here: total cells without miR-34 induction"}},
  "note": "Records with an inconclusive call do not appear. For some of these results: Potency and affinity values are given separately. The source made the active and inactive calls.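 How the source made its calls, unless noted: active means at least 20% inhibition of 6-phosphogluconate dehydrogenase activity; inactive means the rest.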",
  "data": [
    {"smiles": "O=C1c2c(O)cccc2[C@H]([C@@H]2O[C@H](CO)[C@@H](O)[C@H](O)[C@H]2O)c2cc(CO)cc(O)c21", "values": [
      {"measurement": "inhibition", "setting": "[1]", "result": "-1.53% (inactive)"},
      {"measurement": "outcome", "setting": "[2]", "result": "inactive"},
      {"measurement": "outcome", "setting": "[3]", "result": "inactive"},
      {"measurement": "remaining NAD", "setting": "[4]", "result": "10 nM (inactive)"},
      {"measurement": "luciferase signal", "setting": "[5]", "result": "44 AU (inactive)"}
    ]},
    {"smiles": "O=C(O)c1cc(=O)c2ccc(Cl)cc2[nH]1", "values": [
      {"measurement": "inhibition", "setting": "[1]", "result": "15.5% (inactive)"},
      {"measurement": "fold change", "setting": "[6]; [19]", "result": "0.965 (inactive)"},
      {"measurement": "fold change", "setting": "[6]; [20]", "result": 1.21},
      {"measurement": "cell count", "setting": "[6]; [21]", "result": 8410},
      {"measurement": "cell count", "setting": "[6]; [22]", "result": 8710},
      {"measurement": "z-score", "setting": "[7]", "result": "-0.2 (inactive)"}
    ]},
    {"smiles": "COc1ccc([C@@H]2CC(=O)c3c(O)cc(O[C@@H]4O[C@H](CO[C@@H]5O[C@@H](C)[C@H](O)[C@@H](O)[C@H]5O)[C@@H](O)[C@H](O)[C@H]4O)cc3O2)cc1O", "values": [
      {"measurement": "parasite load remaining", "setting": "[8]", "result": "169% (inactive)"},
      {"measurement": "viability", "setting": "[8]", "result": 116, "unit": "%"},
      {"measurement": "inhibition", "setting": "[1]", "result": "1.33% (inactive)"},
      {"measurement": "AC50", "setting": "[2]", "result": "14.8 µM (active)"},
      {"measurement": "outcome", "setting": "[9]", "result": "inactive"},
      {"measurement": "outcome", "setting": "[10]", "result": "inactive"},
      {"measurement": "fold change", "setting": "[6]; [19]", "result": "0.851 (inactive)"},
      {"measurement": "fold change", "setting": "[6]; [20]", "result": 2.5},
      {"measurement": "cell count", "setting": "[6]; [21]", "result": 8600},
      {"measurement": "cell count", "setting": "[6]; [22]", "result": 10100},
      {"measurement": "z-score", "setting": "[11]; MELAS cybrid survival, CellTiter-Glo 48 h, stronger effect = higher value", "result": "-0.52 (inactive)"},
      {"measurement": "z-score", "setting": "[11]; Rieske KO mouse fibroblast survival, CellTiter-Glo 72 h", "result": -0.165},
      {"measurement": "luciferase signal", "setting": "[5]", "result": "88 AU (inactive)"}
    ]},
    {"smiles": "O=C(O)c1c2ccccc2cc2ccccc12", "values": [
      {"measurement": "inhibition", "setting": "[12]", "result": -6.04, "unit": "%"},
      {"measurement": "score", "setting": "[13]", "result": 0.43},
      {"measurement": "rescue above control", "setting": "[14]", "result": 12.4},
      {"measurement": "cytochrome c release ratio", "setting": "[15]", "result": 0.85},
      {"measurement": "inhibition of aggregation", "setting": "[16]", "result": 33.3, "unit": "%"},
      {"measurement": "glutamate uptake change", "setting": "[17]", "result": 11, "unit": "%"},
      {"measurement": "aggregation suppression score", "setting": "[18]", "result": 0.249},
      {"measurement": "inhibition", "setting": "[1]", "result": "-1.37% (inactive)"},
      {"measurement": "fold change", "setting": "[6]; [19]", "result": "0.92 (inactive)"},
      {"measurement": "fold change", "setting": "[6]; [20]", "result": 0.787},
      {"measurement": "cell count", "setting": "[6]; [21]", "result": 9100},
      {"measurement": "cell count", "setting": "[6]; [22]", "result": 9890},
      {"measurement": "luciferase signal", "setting": "[5]", "result": "56 AU (inactive)"},
      {"measurement": "z-score", "setting": "[7]", "result": "0.475 (inactive)"}
    ]},
    {"smiles": "CN[C@H](CC(C)C)C(=O)N[C@H]1C(=O)N[C@@H](CC(N)=O)C(=O)N[C@H]2C(=O)N[C@H]3C(=O)N[C@H](C(=O)N[C@H](C(=O)O)c4cc(O)cc(O)c4-c4cc3ccc4O)[C@H](O)c3ccc(c(Cl)c3)Oc3cc2cc(c3O[C@@H]2O[C@H](CO)[C@@H](O)[C@H](O)[C@H]2O[C@H]2C[C@](C)(N)[C@H](O)[C@H](C)O2)Oc2ccc(cc2Cl)[C@H]1O", "values": [
      {"measurement": "parasite load remaining", "setting": "[8]", "result": "70.2% (inactive)"},
      {"measurement": "viability", "setting": "[8]", "result": 74.3, "unit": "%"},
      {"measurement": "inhibition", "setting": "[1]", "result": "3.51% (inactive)"},
      {"measurement": "outcome", "setting": "[2]", "result": "inactive"},
      {"measurement": "outcome", "setting": "[3]", "result": "inactive"},
      {"measurement": "outcome", "setting": "[9]", "result": "inactive"},
      {"measurement": "outcome", "setting": "[10]", "result": "inactive"},
      {"measurement": "fold change", "setting": "[6]; [19]", "result": "0.946 (inactive)"},
      {"measurement": "fold change", "setting": "[6]; [20]", "result": 1.32},
      {"measurement": "cell count", "setting": "[6]; [21]", "result": 9810},
      {"measurement": "cell count", "setting": "[6]; [22]", "result": 10400},
      {"measurement": "remaining NAD", "setting": "[4]", "result": "10 nM (inactive)"},
      {"measurement": "luciferase signal", "setting": "[5]", "result": "68 AU (inactive)"},
      {"measurement": "z-score", "setting": "[7]", "result": "0.26 (inactive)"}
    ]}
  ]
}
